Assay results published in PubChem BioAssay (EPA / NIEHS).
Records with an inconclusive call do not appear. The source made the active and inactive calls. How the source made its calls: active means hit-call score of the fitted dose curve at least 0.9, where 1 is the maximum; inconclusive means response in the unintended direction; inactive means score below 0.9.

These compounds were tested against Nuclear receptor subfamily 1 group I member 2 (Homo sapiens) (UniProt O75469) (assay: ATG_PXR_TRANS: Attagene TRANS-FACTORIAL HepG2 Assay for human Pregnane X Receptor (PXR) (AID 2283008)).
Nuclear receptor subfamily 1 group I member 2 (Homo sapiens), sequence (O75469 whole entry, looked up): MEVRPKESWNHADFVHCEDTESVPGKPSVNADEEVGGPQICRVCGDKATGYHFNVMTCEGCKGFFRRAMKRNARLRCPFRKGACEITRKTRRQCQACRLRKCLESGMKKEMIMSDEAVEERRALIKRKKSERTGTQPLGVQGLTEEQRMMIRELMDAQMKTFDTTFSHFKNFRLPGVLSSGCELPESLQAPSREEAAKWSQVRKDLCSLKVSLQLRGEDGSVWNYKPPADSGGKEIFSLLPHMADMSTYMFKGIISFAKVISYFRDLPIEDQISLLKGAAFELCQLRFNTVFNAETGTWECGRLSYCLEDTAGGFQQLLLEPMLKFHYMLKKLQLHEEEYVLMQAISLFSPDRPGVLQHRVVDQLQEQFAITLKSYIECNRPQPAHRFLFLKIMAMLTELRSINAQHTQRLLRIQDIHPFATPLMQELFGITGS
Description: ATG_TRANS is a cell-based, multiplexed-readout assay that uses HepG2, a human liver cell line, with measurements taken at 24 hours after chemical dosing in a 24-well plate.ATG_PXR_TRANS is one of 30 assay component(s) measured or calculated from the ATG_TRANS assay. It is designed to make measurements of mRNA induction, a form of inducible reporter, as detected with fluorescence intensity signals by Reverse transcription polymerase chain reaction (RT-PCR) and Capillary electrophoresis technology.Data from the assay component ATG_PXR_TRANS was analyzed into 1 assay endpoint. This assay endpoint, ATG_PXR_TRANS, was analyzed in the positive analysis fitting direction relative to DMSO as the negative control and baseline of activity. Using a type of inducible reporter, measures of mRNA for gain-of-signal activity can be used to understand the reporter gene at the transcription factor-level as they relate to the gene NR1I2. Furthermore, this assay endpoint can be referred to as a primary readout, because this assay has produced multiple assay endpoints where this one serves a reporter gene function. To generalize the intended target to other relatable targets, this assay endpoint is annotated to the nuclear receptor intended target family, where the subfamily is non-steroidal.
Human liver HepG2 cells are transiently transfected with multiple reporter transcription units (MRTUs) in 6-well plates using FuGene 6 reagent (Roche; 3 ml FuGene/1 mg DNA). The MRTU constructs are regulated by a cis-regulating element (promoter). […] A major difference between the CIS and TRANS system is that in CIS activities of endogenous TFs are measured, whereas the TRANS assay evaluates changes in activities of exogenous, chimeric NR-Gal4 proteins. […] At the end of 24 hour incubation, total RNA was isolated using TriZol reagent (Invitrogen). The isolated RNA is then reverse-transcribed using oligo(dT) primer and Mo-MLV reverse transcriptase (Invitrogen) with DNAse I (Ambion) treatment for 30 min. The one-tenth of the produced cDNA was amplified by PCR using Taq DNA polymerase (Invitrogen) and two reporter sequence-specific primers. The PCR products were fluorescently labeled by primer extension with 6-arboxyfluorescein (6-FAM) 5'-labeled reporter sequence-specific primer (2 min at 95 C, 20 s at 68 C and 10 min at 72 C) and these products were digested with 5U of HpaI (New England Biolabs) for 2h at 37 C. The fragments were purified using Qiaquick PCR columns (Qiagen), analyzed on an ABI 3130xL genetic analyzer (Applied Biosystems) with peak positions identified by using a set of X-rhodamine (ROX)-labeled MapMarker1000 molecular weight standards (BioVentures). The raw capillary electrophoresis data was processed using Attagraph software (Attagene).
`Nc1cc([N+](=O)[O-])ccc1Cl` was tested, and the outcome was “inactive”.
In the case of `COC(C)CCO` (stereo not given), the outcome is reported as “inactive”.
For `CCCC(=O)OCCC(C)CCC=C(C)C` (stereo not given), the outcome was “inactive”.
`CCc1c(C)cc(N)c(CC)c1N` was tested, and the AC50 was 100 µM (active).
In the case of `C[Si](O[Si](C)(C)C)O[Si](C)(C)C`, the outcome is reported as “inactive”.
For `CC(O)C(C)O` (stereo not given), the outcome was “inactive”.
For `COc1nc(C)nc(N)n1`, the outcome was “inactive”.
In the case of `NNc1nc(-c2ccc(N)cc2)cs1`, the outcome is reported as “inactive”.
`CCCCCCCCCCCCCOS(=O)(=O)O` was tested, and the outcome was “inactive”.
`CO[Si](CCCn1c(=O)n(CCC[Si](OC)(OC)OC)c(=O)n(CCC[Si](OC)(OC)OC)c1=O)(OC)OC` was tested, and the outcome was “inactive”.
In the case of `CC(=O)O[C@]1(C(C)=O)CC[C@H]2[C@@H]3C[C@H](C)C4=CC(=O)CC[C@]4(C)[C@H]3CC[C@@]21C`, the outcome is reported as “inactive”.
With `CCN(CC)c1ccc2c(-c3ccccc3C(=O)O)c3ccc(=[N+](CC)CC)cc-3oc2c1` the AC50 was 0.335 µM (active).
`COC(=O)OC` was tested, and the outcome was “inactive”.
In the case of `C=C(C)[C@@H]1CCC2=CC(=O)C[C@@H](C)[C@]2(C)C1`, the outcome is reported as “inactive”.
For `C=CC(=O)NCOCC(C)C`, the outcome was “inactive”.
`CC(=O)OCc1ccc2c(c1)OCO2` was tested, and the outcome was “inactive”.
For `O=C(COc1ccc(Cl)cc1)N1CCN(Cc2ccc3c(c2)OCO3)CC1`, the outcome was “inactive”.
With `NCCOCCO` the outcome was “inactive”.
For `CCCCCCCCCCCCN(CCCCCCCCCCCC)CCCCCCCCCCCC`, the outcome was “inactive”.
For `C[C@H]1C[C@H]2[C@@H]3CCC4=CC(=O)C=C[C@]4(C)[C@@]3(F)[C@@H](O)C[C@]2(C)[C@@]1(O)C(=O)COP(=O)(O)O`, the outcome was “inactive”.
In the case of `Cc1ncc([N+](=O)[O-])n1C`, the outcome is reported as “inactive”.
In the case of `CCCCCOC(=O)CCC`, the outcome is reported as “inactive”.
`C[C@]12CC[C@H]3[C@@H](CCC4=CC(=O)CC[C@@]43C)[C@@H]1CC[C@@H]2C(=O)CO` was tested, and the AC50 was 2.12 µM (active).
`CC1CCC(C(C)CS)CC1S` (stereo not given) was tested, and the AC50 was 2.84 µM (active).
With `O=C1C(c2[nH]c3ccc(S(=O)(=O)O)cc3c2O)=Nc2ccc(S(=O)(=O)O)cc21` the outcome was “inactive”.
For `CCCCCC=CCC(=O)OC`, the outcome was “inactive”.
In the case of `CCCC1CCC(=O)O1` (stereo not given), the outcome is reported as “inactive”.
With `C=C(C)C(=O)Nc1ccc(Cl)c(Cl)c1` the AC50 was 7.08 µM (active).
In the case of `N#Cc1ccc(CC(=NNC(=O)Nc2ccc(OC(F)(F)F)cc2)c2cccc(C(F)(F)F)c2)cc1`, the outcome is reported as “inactive”.
`Cc1ccc(O)c(C(C)(C)C)c1` was tested, and the AC50 was 19.1 µM (active).
For `CCCOCC(C)O` (stereo not given), the outcome was “inactive”.
In the case of `Fc1c(F)c(F)c(Br)c(F)c1F`, the outcome is reported as “inactive”.
With `Cc1ccccc1C=O` the AC50 was 20.9 µM (active).
With `CCCCO` the outcome was “inactive”.
With `Cc1ccc(S)cc1` the outcome was “inactive”.
For `C=COCCOCCOCCOC=C`, the outcome was “inactive”.
With `COc1c(Cl)c(Cl)c(Cl)c(Cl)c1Cl` the AC50 was 10.3 µM (active).
`CC(C)(C)c1cc(CCC(=O)NN)cc(C(C)(C)C)c1O` was tested, and the outcome was “inactive”.
With `CC(=O)C(C)=O` the outcome was “inactive”.
In the case of `NC(N)=NC(=O)c1nc(Cl)c(N)nc1N`, the outcome is reported as “inactive”.
